Among the data in PubChem BioAssay (NCATS) are Potency values, retold here.

Values without a mark were called inactive. No rule for the calls is given here. Some results are limits rather than exact numbers.
Potency is read from the fitted curve at half-maximal effect.

For the assay, the system named is HIV-1 nucleocapsid protein NCp7 (binding to TG oligonucleotide). Description: HIV Nucleocapsid (AID 346).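 Also: potency is for inhibitors that block NC binding and lower polarization.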 Particulars: HIV-1 NC / fluorescein-TGTGTGTG probe, fluorescence polarization. On the procedure:
NCGC Assay Overview: HIV-1 nucleocapsid protein (HIV-1 NC) is a small (6.5 kDa) basic zinc-finger protein which participates in packaging of viral genomic RNA. The spacing and metal-chelating residues (3 Cys, 1 His) of the Cys-X2-Cys-X4-His-X4-Cys Zn fingers are conserved among all known retroviruses (J. Med. Chem. 1998, 41, 1371-1381). HIV-1 NC was assayed for its binding to the consensus sequence single-stranded 5'-TGTGTGTG. […] High salt was included to increase the stringency of binding and inhibitor screen. Reducing agents and zinc were present to stabilize the nucleocapsid zinc-finger protein.
NCGC Assay Protocol Summary: Buffer. Hepes pH 7.5, 250mM NaCl, 1uM ZnCl2. 0.004% polyethylene glycol 20000. TCEP (100 uM) and 2-Mercaptoethanol (5 mM), added fresh the day of the experiment. Reagents/Controls. 10 nM TG4xF only in columns 3 and 4 as negative control. 10 nM TG4xF/100 nM HIV-1 NC in columns 1, 2, 5-48. Titration of control compound NSC-13778 (from 20 mM, then 1:2) pin-transferred to column 2. Assay Steps. Two uL of reagents were dispensed to 1536-well Kalypsys black plates. The plates were centrifuged for 1 min at 1000 rpm. Compounds and controls (20 nL) were transferred via Kalypsys PinTool. The plates were incubated for 1 hr at room temperature, and then read on ViewLux (Perkin-Elmer). High-throughput CCD imager using fluorescein polarization filter set and 45 seconds exposure time.
On the technique in general: In fluorescence polarisation assays a small probe gives low polarisation when free and higher when bound to something large.
For `CC(C)CN1CCC2(CC1)CCN(S(C)(=O)=O)CC2`, the Potency was greater than 20 µM. For `COCC(=O)N1CCC2(CCCN(Cc3ccncc3)C2)CC1`, the Potency is greater than 20 µM. The result for `O=C(c1ccco1)N1CCC2(CC1)CN(Cc1ccncc1)C2` reads greater than 20 µM; that for `N#Cc1cccc(NC(=O)N2CC3(CCN(C(=O)Oc4ccccc4)CC3)C2)c1`, greater than 20 µM. The result for `O=C(Oc1ccccc1)N1CCC2(CCCN(Cc3nccs3)C2)CC1` reads greater than 20 µM; that for `O=C(Nc1cccc(F)c1)N1CCCC2(CCN(C(=O)Oc3ccccc3)CC2)C1`, greater than 20 µM. As for `CC(C)NC(=O)N1CCCC2(CCN(C(=O)Oc3ccccc3)CC2)C1`, the figure is greater than 20 µM; as for `c1ccc(N2CC[C@@]3(CCCNC3)C2)nc1`, greater than 20 µM; as for `O=C(Nc1cccc(F)c1)N1CC[C@@]2(CCCN(C(=O)Oc3ccccc3)C2)C1`, greater than 20 µM. `N#Cc1ccc(CN2CCCC3(CCN(C(=O)Oc4ccccc4)CC3)C2)cc1`: the Potency was greater than 20 µM. The result for `O=C(c1cnccn1)N1CCC2(CC1)CN(Cc1ccncc1)C2` reads greater than 20 µM. Consider `CC(C)NC(=O)N1CCC2(CC1)CCN(C(=O)Oc1ccccc1)CC2`, for which the Potency is greater than 20 µM. The result for `CC(C)CN1CCCC2(CCN(C(=O)Oc3ccccc3)CC2)C1` reads greater than 20 µM; that for `Cc1noc(C)c1C(=O)N1CCC[C@@]2(CCN(CC(C)C)C2)C1`, greater than 20 µM. As for `O=C(Nc1ccccc1)N1CCC2(CC1)CCN(C(=O)Oc1ccccc1)CC2`, the figure is greater than 20 µM.

For `c1cnc(N2CCCC3(CCNCC3)C2)nc1`, the Potency is greater than 20 µM.

Regarding `CN1CCCC2(CCN(C(=O)c3ccncc3)CC2)C1`, the Potency was greater than 20 µM. As for `Cc1noc(C)c1C(=O)N1CCC2(CCCN(CC(C)C)C2)CC1`, the figure is greater than 4 µM; as for `COc1ccc(NC(=O)N2CCCC3(CCN(C(=O)Oc4ccccc4)CC3)C2)cc1`, greater than 20 µM; as for `c1cnc(N2CC[C@@]3(CCCNC3)C2)nc1`, greater than 20 µM. The result for `O=C(Oc1ccccc1)N1CCC2(CCCN(Cc3ccccc3)C2)CC1` reads greater than 20 µM; that for `Clc1ccccc1-c1cncnc1NCCc1cnc[nH]1`, greater than 20 µM; that for `c1ccc(CN2CCCC3(CCNCC3)C2)cc1`, greater than 20 µM. For `O=C(Nc1cccc(F)c1)N1CCC2(CC1)CCN(C(=O)Oc1ccccc1)CC2`, the Potency is greater than 20 µM.

In the case of `O=C(c1csnn1)N1CCC[C@@]2(CCN(Cc3ccncc3)C2)C1`, the Potency was greater than 20 µM.

On to `CN1CC[C@@]2(CCCN(C(=O)Oc3ccccc3)C2)C1`, for which the Potency is greater than 20 µM. The result for `O=C(Nc1ccccc1)N1CCCC2(CCN(C(=O)Oc3ccccc3)CC2)C1` reads greater than 20 µM; that for `CN1CC[C@@]2(CCCN(C(=O)c3ccncc3)C2)C1`, greater than 20 µM. As for `CC(C)NC(=O)N1CC[C@@]2(CCCNC2)C1`, the figure is greater than 20 µM; as for `O=C(c1ccco1)N1CCC[C@@]2(CCN(Cc3ccncc3)C2)C1`, greater than 20 µM. Turning to `CC(C)NC(=O)N1CCC2(CCNCC2)CC1`, the Potency is greater than 20 µM.

Turning to `COc1ccc(NC(=O)N2CC[C@@]3(CCCN(C(=O)Oc4ccccc4)C3)C2)cc1`, the Potency was greater than 20 µM. For `COC(=O)N1CCC2(CCN(CC(C)C)CC2)CC1`, the Potency is greater than 20 µM. `CN1CCC2(CC1)CCN(C(=O)c1ccco1)CC2`: the Potency is greater than 20 µM. As for `c1ccc(N2CCCC3(CCNCC3)C2)cc1`, the figure is greater than 20 µM; as for `N#Cc1cccc(NC(=O)N2CC[C@@]3(CCCN(C(=O)Oc4ccccc4)C3)C2)c1`, greater than 4 µM. In the case of `Cc1nc2cnc(N3CCNCC3)nc2n(C)c1=O`, the Potency is greater than 20 µM. As for `CC(C)CN1CC[C@@]2(CCCN(C(=O)Oc3ccccc3)C2)C1`, the figure is greater than 20 µM; as for `c1ccc(N2CC[C@@]3(CCCNC3)C2)cc1`, greater than 20 µM. Take `CC(C)CN1CC[C@@]2(CCCN(C(=O)c3ccncc3)C2)C1`: the Potency is greater than 20 µM.
